CCT chaperon mod: High-Throughput Screening for Modulators of Cytosolic Chaperonin Activity; purified chaperonin ATPase assay, HTRF ADP detection, 30 min; activity change, % (test concentration not listed), hits read low; 0.3% of 360,000 active; in the data active = activity change below about -30%; also: % is scaled to controls: 0 for no effect and ±100 for the full control effect
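We incubate TRiC, 40 or 20 nM final, with library compounds at 76 uM and 10 uM ATP for 30 min at 37 °C. ADP formed is detected with Transcreener HTRF reagents after 30 min at room temperature.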
TCR activator: Activators of T cell receptors: qHTS campaign; 330,000 tested, under 10 active; primary human leukocytes, anti-CD3, IL-2 HTRF, 48 h; AID 504894, 2011; Potency, µM (titrated, usually from 9.22 µM), without a hit: top-dose activation of IL-2 secretion, actives largely listed as activators; also: % of control where 0% means no effect
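Primary human leukocytes incubated 48 hr with anti-CD3 beads plus compound, without co-stimulation. Secreted IL-2 measured by HTRF (europium cryptate/d2 anti-IL-2 pair, 320 nm excitation, 665 nm emission).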
MmCpn inh: Inhibitors of TCP-1 ring complex (TRiC) of Methanococcus maripaludis (MmCpn): qHTS; Chaperonin Mm-Cpn (Methanococcus maripaludis); purified Mm-Cpn ATPase, ADP Transcreener TR-FRET; Potency, µM (series often up to 76.9 µM), for inactives: top-dose activity, negative = inhibition, hits mostly inhibitors; 0.031% of 330,000 active; AID 504842, 2011; also: potency is read from the fitted curve at half-maximal effect; % is scaled to controls: 0 for no effect and ±100 for the full control effect; nearly all actives have a fitted effect of over 80% in size
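ATPase turnover read by TR-FRET ADP competition (Eu cryptate antibody/ADP-d2, 665/590 nm): 10uM ATP final, 25nM Mm-CPN final, 30 min 37degC after 10-min compound preincubation, pH 7.4 Tris/KCl/MgCl2/DTT buffer.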
TSHR antagonist: Antagonists of the Thyroid Stimulating Hormone Receptor: HTS campaign; TSHR-expressing cells, TSH-stimulated cAMP HTRF, 2 h; hits give low values; activity change, negative = inhibition, % at 11.5 µM; 0.2% of 330,000 active; AID 504810, 2011;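 active = activity change below a set negative limit, meaning inhibition stronger than a set level, cut at about -70% in these data; inconclusive = activity change between two set negative limits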; also: % is scaled to controls: 0 for no effect and ±100 for the full control effect
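TSHR-expressing cells were treated with compounds, then stimulated with TSH at EC80 (4nM final) for 2 hours at 37 deg C. Cellular cAMP was measured by HTRF competition between lysate cAMP and cAMP-d2 for a cryptate-labelled anti-cAMP antibody.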
B2AR arrestin: qHTS assay of beta-arrestin-biased ligands of beta2-adrenergic receptor; Beta-2 adrenergic receptor (Homo sapiens), P07550; beta-arrestin recruitment to beta2AR, cell-based reporter; Potency, µM (titrated, usually from 46.1 µM), for inactives: at the top dose activation, actives largely listed as activators; 0.02% of 330,000 active;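 also: potency is read from the fitted curve at half-maximal effect; 0% = DMSO controls and full agonism = EC100 isoproterenol or metaproterenol; nearly all actives have a fitted effect of over 65% in size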
Target sequence (P07550 whole entry, looked up): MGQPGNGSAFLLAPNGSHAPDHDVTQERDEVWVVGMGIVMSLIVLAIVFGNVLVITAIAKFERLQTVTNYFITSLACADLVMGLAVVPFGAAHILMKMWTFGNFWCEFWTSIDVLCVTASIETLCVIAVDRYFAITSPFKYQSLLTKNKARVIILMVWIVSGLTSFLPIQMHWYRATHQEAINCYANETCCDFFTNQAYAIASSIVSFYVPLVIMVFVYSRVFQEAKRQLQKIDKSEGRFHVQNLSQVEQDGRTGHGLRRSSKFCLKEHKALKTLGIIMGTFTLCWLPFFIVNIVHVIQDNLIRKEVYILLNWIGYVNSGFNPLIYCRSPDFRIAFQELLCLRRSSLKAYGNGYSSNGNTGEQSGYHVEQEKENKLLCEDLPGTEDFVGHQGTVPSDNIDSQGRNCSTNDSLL
The depositor's hits bear a star; ? = inconclusive; · = no result shown; [ ] = remark or other dose. Rows were chosen to be rich in hits. Some 0.5% of all compounds tested hit in one or more screens of this group. Unless noted, calls follow the shape of the dose curve; as a rule, active = well fitted curve in the direction sought with a large enough effect; inconclusive = small, poorly fitted or top-dose-only effect, or another doubt; inactive = no such curve, though single readings can be large; an effect the other way counts as inactive or inconclusive.

SMILES	CCT chaperon mod	TCR activator	MmCpn inh	TSHR antagonist	B2AR arrestin
CC(C)CCNC(=O)c1ccc(NC(=O)C2=CSCCO2)cc1	2	-4%	0%	-10	0%
COc1ccc(CN(Cc2cccn2C)C(=O)c2cc3cc(OC)ccc3[nH]2)cc1	-3	3%	45µM*	-4	0%
Cn1c(=O)c2c(nc(N3CCN(Cc4ccccc4)CC3)n2CC(=O)c2ccccc2)n(C)c1=O	-1	·	·	·	·
COc1ccc(NC(=O)CN(C)C(=O)c2cccc(S(=O)(=O)N3CCN(C)CC3)c2)cc1	0	-1%	0%	3	-1%
CCOc1ccccc1NC=C1C(=O)OC2(CCCCC2)OC1=O	-38*	·	2%	-11	0%
O=C(Nc1nc(-c2ccccc2)cs1)C1CCCN(S(=O)(=O)c2ccccc2)C1 (configuration not stated)	-2	·	-8%	-75*	-2%
C=CCn1c2ccccc2c2nnc(SCC(=O)O)nc21	-43*	·	0%	-2	-1%
O=C(Nc1nnc(S(=O)(=O)N2CCCC2)s1)c1ccccc1Cl	-2	2%	1%	-9	-1%
O=C(CN1C(=O)c2ccccc2S1(=O)=O)NCCSC1CCCCC1	2	0%	-1%	-6	-1%
N#Cc1ccccc1S(=O)(=O)N1CCN(c2nc(-c3ccccc3)nc3ccccc23)CC1	-1	·	·	·	·
COc1ccc(OC)c(C(=O)CCCC(=O)c2cc(OC)ccc2OC)c1	-1	-2%	-1%	19	-1%
COc1ccc(C(=O)NNC(=O)CSc2nnc(C)n2CC2CCCO2)cc1 (configuration not stated)	-1	2%	1%	4	0%
CCN(CC)S(=O)(=O)c1ccc(OC)c(NC(=O)C(C)Oc2ccc3c(C)cc(=O)oc3c2)c1 (configuration not stated)	-31*	-1%[46.1 µM]	-22%	-4	0%
Cc1n[nH]c(C)c1CCCCOc1ccccc1	-3	2%	1%	-10	0%
O=C(CSc1cccc2cccnc12)N/N=C/c1ccc(O)cc1	0	-4%	-4%	-78*	0%
O=C(NNC1CC(=O)N(c2ccc(Br)cc2)C1=O)c1cccnc1 (configuration not stated)	2	2%	0%	4	0%
CS(=O)(=O)c1ccc(NC(=O)CCN2C(=O)NC3(CCCC3)C2=O)cc1	1	·	1%	5	6%
NC(=O)c1ccccc1N/C=C/C(=O)c1cccs1	-5	2%[46.1 µM]	-3%	5	0%
COC1CC(C)C(OC)c2cc(O)cc(c2O)NC(=O)C(C)=CC=CC(C)C(OC(N)=O)C(C)=CC(C)C1OC (configuration not stated)	-2	6%	·	·	·
Cn1nnnc1Sc1ncnc2scc(-c3cc4ccccc4o3)c12	·	15%	40µM*	-28	0%
CC(=O)Nc1ccc(NC2=Nc3ccccc3N3C2=Nc2c(c(C)nn2-c2ccccc2)C3c2ccccc2)cc1 (configuration not stated)	-1	3%	-8%	27	-2%
CCOC(=O)C1CCCN(C(=O)c2ccc3nc(-c4ccccc4)c(-c4ccccc4)nc3c2)C1 (configuration not stated)	-3	8%	40µM*	-19	0%
O=C(c1ccccc1)N1CCN(CC2CC=CCC2)CC1 (configuration not stated)	0	9%	2%	-1	0%
COc1ccc2sc(-c3ccc(S(C)(=O)=O)cc3)c(-c3ccc(SC)cc3)c2c1	-1	5%	20µM*	6	0%
O=C(O)c1cc(Cl)c2c(c1)OCO2	-61*	-1%	0%	-8	0%
CC(=O)Oc1ccc(C(=O)Nc2cccc(C(=O)NC(C)(C)C)c2)cc1	-4	-1%	1%	2	0%
Oc1ccc(-c2sc(Nc3ccccc3)n[n+]2-c2ccc(F)cc2)cc1	-2	17%	40µM*	6	1%
O=[N+]([O-])c1ccc(Sc2nc3ccccc3o2)c([N+](=O)[O-])c1	-1	·	2%	-71*	-1%
CC(=C/c1ccccc1)/C=N/Nc1nc(N2CCOCC2)nc(N2CCOCC2)n1	-49*	-6%[46.1 µM]	-1%	-14	0%
